Most compounds without a hit are left out; they make up all but 2.8% or so of the library.
Pol iota inh: qHTS for Inhibitors of Polymerase Iota | DNA polymerase iota (Homo sapiens), Q9UNA4 | Pol iota fluorescent replication assay, 10 min | Potency, µM (titrated, usually from 115 µM), hits mostly inhibitors | 390,000 tested, 1% active | AID 588590, 2011
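Pol iota at 10 nM preincubated 15 min with compounds at room temperature; reaction started with fluorescent substrate, 50 nM final. Fluorescence read kinetically at 0 and 10 min; buffer-only wells as negative control.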
POLB inh: qHTS Assay for Inhibitors of DNA Polymerase Beta; P06746; Pol beta primer extension/strand displacement, fluorescence kinetic; Potency, µM (top dose mostly 114 µM), most hits filed as inhibitors; 340,000 tested, 1.3% active; AID 485314, 2010
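Pol beta (10 nM) and compounds were preincubated 15 min at room temperature, then 50 nM substrate (final) started primer extension/strand displacement. Reads were taken at 0 and 10 min; concentration-response data were fitted to a four-parameter Hill equation.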
PI5P4Ka inh: qHTS for Inhibitors of phosphatidylinositol 5-phosphate 4-kinase (PI5P4K); Phosphatidylinositol 5-phosphate 4-kinase type-2 alpha (Homo sapiens), P48426; PI5P4Kalpha enzyme, ADP-Glo luminescence, 60 min; active compounds read low; max response, %; 330,000 tested, 1.2% active; AID 652105, 2013; active means max response of -50% or lower; inconclusive means between -30% and -50%; inactive means -30% or higher; further: value at the top dose of about 77 µM
Target sequence (P48426 whole entry, looked up): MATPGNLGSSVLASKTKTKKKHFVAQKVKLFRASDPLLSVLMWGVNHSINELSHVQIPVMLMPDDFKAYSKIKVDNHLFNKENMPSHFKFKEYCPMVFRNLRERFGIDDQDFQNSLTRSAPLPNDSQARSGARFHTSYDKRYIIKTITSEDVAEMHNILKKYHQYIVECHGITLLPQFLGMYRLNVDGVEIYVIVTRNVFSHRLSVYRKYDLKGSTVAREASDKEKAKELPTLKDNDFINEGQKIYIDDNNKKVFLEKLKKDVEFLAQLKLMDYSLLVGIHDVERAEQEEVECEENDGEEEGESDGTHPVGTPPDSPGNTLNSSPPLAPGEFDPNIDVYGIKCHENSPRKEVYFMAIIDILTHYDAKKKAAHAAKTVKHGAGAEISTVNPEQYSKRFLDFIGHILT
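Enzyme plus substrate dispensed, test compounds pinned in, then ATP (5 microM final) added. After 60 min at RT, ADP-Glo reagent 1 for 45 min and reagent 2 for 30 min preceded luminescence imaging.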
WRN helicase inh: qHTS for Inhibitors of WRN Helicase; Potency, µM (highest dose often 114 µM), hits mostly inhibitors; WRN helicase unwinding, fluorescent forked duplex, kinetic; Bifunctional 3'-5' exonuclease/ATP-dependent helicase WRN (Homo sapiens), Q14191; 360,000 tested, 0.46% active; further: nearly all actives have a fitted effect of over 55% in size
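Primary qHTS, 1536-well format. 20 nM WRN + compound, 15 min RT; start with 100 nM forked fluorophore/quencher duplex, 2 mM ATP (final); kinetic read ex 525/em 598 nm.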
Pol kappa inh: qHTS for Inhibitors of Polymerase Kappa. DNA polymerase kappa (Homo sapiens), Q9UBT6. purified Pol kappa, fluorescent DNA synthesis assay, 10 min. Potency, µM (doses to about 107 µM), most hits filed as inhibitors. 400,000 tested, 0.53% active. AID 588579, 2011
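Readout: fluorescence, taken kinetically at 0 and 10 min. Conditions: 10 nM Pol kappa, 15 min RT compound preincubation, 50 nM substrate final. Controls: enzyme-free buffer wells.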
Pol eta inh: qHTS for Inhibitors of Polymerase Eta. DNA polymerase eta (Homo sapiens), Q9Y253. recombinant Pol eta, fluorescent DNA replication assay. Potency, µM (top dose mostly 114 µM), most hits filed as inhibitors. 390,000 tested, 1.2% active
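Pol eta at 10 nM preincubated with compounds 15 min at room temperature; reaction started with fluorescent substrate (50 nM final) and read kinetically at 0 and 10 min.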
Numbers stand for hits; n = inactive; u = inconclusive; x = no result given; [ ] = remark or other dose. Unless noted, the call rests on the fitted dose curve; in most records, active means well fitted curve in the direction sought with a large enough effect; inconclusive means small, poorly fitted or top-dose-only effect, or another doubt; inactive means no such curve, though single readings can be large; an effect the other way counts as inactive or inconclusive.

SMILES | Pol iota inh | POLB inh | PI5P4Ka inh | WRN helicase inh | Pol kappa inh | Pol eta inh
CCOC(=O)C1=C(CSc2nc3c(cc2C#N)CN(C)CC3)OC(N)=C(C#N)C1c1ccncc1 (centres undefined) | 31.6µM | u | n | n | u | u
Cc1cc(C(=O)COC(=O)c2ccc(NC(=O)CC#N)cc2)c(C)n1CCc1ccc(F)cc1 | n | x | u | n | n | n
CCOC(=O)C1=C(Cc2ccc(F)cc2)C(=O)c2ccccc2C1=O | u | n | x | 50µM | n | u
CN(CC(=O)Nc1ccc(Cl)c(C(F)(F)F)c1)C(=O)Cn1cc([N+](=O)[O-])ccc1=O | n | x | u | n[11.6 µM] | n | 79µM
COc1cc2c(NC3CCN(C)CC3)nc(N3CCCN(C)CC3)nc2cc1OCCCN1CCCCC1 | u | x | x | x | n | x
COCCCn1c(=N)c(C(=O)NCc2ccco2)cc2c(=O)n3ccccc3nc21 | 79.4µM | n | x | x | n | n
CN(C)CCCNc1nc2cc(-c3ccsc3)sc2c(=O)n1C | x | x | n | n | x | x
COc1cccc(NC(CNS(=O)(=O)c2ccc(Cl)cc2)c2ccccc2)c1 (centres undefined) | n | n | x | x | n | x
CC(C)c1ccc(OCC(=O)NC(Cc2c[nH]c3ccccc23)C(=O)O)cc1 (centres undefined) | n | n | n | n | n | n
CN(CC(=O)Nc1cccc(F)c1)C(=O)CCSc1ccc(F)cc1 | n | x | n | n | n | n
Cc1cccc(N2C(=O)C=CC2=O)c1 | n | x | n | 45µM | n | n
Cc1ccc(-c2c(C(=O)N/N=C/c3cccnc3)nnn2-c2nonc2N)cc1 | n | n | n | n | n | n
COC(=O)C(C)Oc1ccc2c(c1)O/C(=C\c1ccco1)C2=O (centres undefined) | 45µM | u | u | n | u | 45µM
CC1=C(C(=O)OCc2ccccc2)C(c2ccccc2Cl)NC(=O)N1CCCC(=O)O (centres undefined) | n | n | -73.0 | n | n | n
O=C(NCCc1ccccc1Cl)c1ccc(Cn2c(=O)c3cccn3c3cccnc32)cc1 | u | 14µM | x | x | n | u
N#Cc1cc2c([nH]c1=S)CCCC2 | u | n | -73 | n | n | n
Cc1ccc(S(=O)(=O)N2CCN(c3nc(-n4ccnc4)nc4ccccc34)CC2)cc1 | u | x | x | x | n | x
O=C(CN1CCOCC1)NN=Cc1ccc([N+](=O)[O-])o1 | x | x | n | n | x | x
O=C(CSc1nnc(NC(=O)c2ccccc2Cl)s1)Nc1ccc2c(c1)oc1ccccc12 | x | 32µM | x | x | x | x
O=C(CCl)Nc1nc(-c2ccco2)c(-c2ccco2)s1 | u | u | n | n[11.6 µM] | n | 12.6µM
CN(C(=O)CSc1nnc(COc2ccccc2)o1)c1ccccc1 | n | n | x | x | n | n
COc1ccc(CCNC(=O)c2cc3c(=O)n4ccccc4nc3n(CCCN3CCOCC3)c2=N)cc1OC | u | 35.5µM | n | n | n | n
CC1=C(C(=O)OCc2ccccc2)C(c2ccc3c(c2)OCO3)NC(=O)N1CCCC(=O)O (centres undefined) | n | x | -78.3 | n | n | n
CC(C)c1ccc(NC(=O)C[n+]2ccn(C3=C([O-])c4ccccc4C3=O)c2)cc1 | u | u | n | n | n | 79.4µM
COc1ccc(-c2cc(=O)c3cc(C)ccc3[nH]2)cc1 | 79.4µM | n | n | n | n | n
SMILES | Pol iota inh | POLB inh | PI5P4Ka inh | WRN helicase inh | Pol kappa inh | Pol eta inh
CC1=C(C(=O)OCc2ccccc2)C(c2ccc3ccccc3c2)NC(=O)N1CCCCCC(=O)O (centres undefined) | n | n | u | n | n | n
CC1(C)Cc2[nH]c(=S)c(C#N)cc2CO1 | u | u | -88 | n | n | n
COCCn1c(SCC(=O)Nc2ccc(F)c(Cl)c2)nc2c(oc3ccccc32)c1=O | n | n | x | x | n | n
CCc1sc(C(=O)Nc2ccc(N3CCOCC3)cc2)cc1C | n | x | n | n | n | n
CCOc1ccc(CCNC(=O)CCCn2nc(C)c3sc4ccccc4c3c2=O)cc1 | n | n | x | x | n | n
O=[N+]([O-])c1ccccc1SNc1ccccc1 | x | x | n | n | x | n
COC(=O)CSC1=C(C#N)C(c2ccc(C)o2)CC(=O)N1 (centres undefined) | n | n | n | n | n | n
CC1(C)CC(=O)c2cc(C(=O)Nc3cccc4ccccc34)c(=O)[nH]c2C1 | n | x | x | x | n | x
c1ccc(-c2nc(SCC3CCCCO3)n[nH]2)cc1 (centres undefined) | n | x | x | x | n | x
CC1=C(C#N)C(=O)NC(=O)/C1=C/c1ccc(-c2ccc(S(N)(=O)=O)cc2)o1 | u | u | -96 | u | u | 14µM
COc1cc2c(NC3CCN(C)CC3)nc(N3CCCN(C)CC3)nc2cc1OCCN(C)C | u | x | x | x | n | x
COC1=CC(=Cc2c(N)n3nc(CC(=O)N4CCCCC4)sc3nc2=O)C=C(OC)C1=O | u | n | -58.5 | n[11.6 µM] | u | 56.2µM
Cc1cccc(C(=O)Nc2nnc(S(=O)(=O)N3CCCc4ccccc43)s2)c1 | n | n | x | x | n | u
O=c1c(-c2cc(F)cc(F)c2)nc2cnc(N3CCNCC3)nc2n1Cc1cccs1 | x | x | x | x | 28µM | x
O=C(O)c1cccc(NC(=S)N/N=C/c2ccccc2OCc2ccc(Br)cc2)c1 | u | u | -65 | n[11.6 µM] | n | u
CC(=O)Nc1ccc2c(c1)Cc1ccc(Cl)cc1-2 | 79µM | x | n | n[11.6 µM] | n | n
CCCN1Cc2cccc(C(=O)Nc3cc(OC)cc(OC)c3)c2C1=O | n | n | x | n | n | n
COc1ccccc1-c1ccc(Nc2ccc(C(=O)N3CCOCC3)cc2)nn1 | n | n | n | n | n | n

Screening data: PubChem BioAssay, National Center for Advancing Translational Sciences (NCATS)
